Results taken from PubChem BioAssay (NCI).
Compounds without any hit were thinned out: in the full panel of roughly 79,000, 15% have a hit. Values without a mark were called inactive. Active and inactive are the calls of the source. Cut-off read from the data, not from the text of the source: active = growth inhibition above about 70%; inactive = the rest.

Assay: NCI Yeast Anticancer Drug Screen. Data for the mec2-1 strain (AID 157)
Conditions: S. cerevisiae mec2-1 strain, at 50.0 µM, hits give high values
Description: Growth inhibition of yeast strains with defined genetic alterations is measured as a screen for potential anti-cancer activity. Selected strains with alterations in DNA damage repair or cell cycle control were exposed to compounds and growth inhibition was measured relative to vehicle treated controls. The strain used in this assay is mec2-1

Q: Which growth inhibition does the source give for `CCCCC(CC)CC#N` (stereo not given) here?
A: -20.1%

Q: For `O=C(N/N=C/c1ccc(Cl)cc1Cl)c1cccc2ccccc12`, which growth inhibition is on record?
A: -6.3%

Q: Which growth inhibition does the source give for `c1ccc2c(c1)CCN2CCN1CCc2ccccc21` here?
A: -12.4%

Q: For `Cc1cc2c(s1)C(=O)c1sccc1C2=O`, which growth inhibition is on record?
A: 90.8% (active)

Q: Which growth inhibition does the source give for `COc1ccccc1NC(=S)N/N=C(/c1ccccc1)c1ccccn1` here?
A: 22.6%

Q: Which growth inhibition does the source give for `Cn1c(=N)n(CC(=O)NC23CC4CC(CC(C4)C2)C3)c2ccccc21` here?
A: -15.4%

Q: For `CCCCCCCCCCCC(=O)NC(=S)Nc1ccc(N(C)C(C)=O)cc1`, which growth inhibition is on record?
A: 92.8% (active)

Q: With `CC1(C)OC2CC3COC(=O)C3CC2O1` (stereo not given) as the molecule, how does the growth inhibition read?
A: -4.85%

Q: Which growth inhibition does the source give for `CC1(C)CC(=NNC(N)=S)CC(C)(C)N1` here?
A: -7.2%

Q: Which growth inhibition does the source give for `Clc1ccc(CCn2cncn2)cc1` here?
A: -11.9%

Q: For `C1=C(CN2CCCCC2)Oc2ccccc2O1`, which growth inhibition is on record?
A: 36.9%

Q: For `CCC(C1=CCCCC1)c1nc2c([nH]1)c(=O)n(C)c(=O)n2C` (stereo not given), which growth inhibition is on record?
A: 8.5%

Q: With `CCOc1ccccc1/C=C/C(=O)O` as the molecule, how does the growth inhibition read?
A: -9.7%

Q: Which growth inhibition does the source give for `CCOC(=O)NNC(N)=O` here?
A: -19.2%

Q: Which growth inhibition does the source give for `C/C(=N/O)c1ccc(C(F)(F)F)cc1` here?
A: -15.6%

Q: Which growth inhibition does the source give for `CCCCCCc1cc2c(C)c(C)c(=O)oc2cc1OCCCOc1cc2oc(=O)c(C)c(C)c2cc1CCCCCC` here?
A: -24.9%

Q: For `O=C(O)C1C2OC3C(OC(=O)C31)C2Cl` (stereo not given), which growth inhibition is on record?
A: 6%

Q: For `O=C(c1cccc(Cl)c1)c1cccc(Cl)c1`, which growth inhibition is on record?
A: -14.8%

Q: For `CCCCN(CC)C(=O)C(=O)Cc1nc2ccc(C(=O)c3ccccc3)cc2[nH]c1=O`, which growth inhibition is on record?
A: 2.45%

Q: Which growth inhibition does the source give for `COc1cc(C(C)(C)C)c2oc3c(c2c1)C(=O)C(C(C)(C)C)=CC3(OC)OC` here?
A: -6.75%

Q: For `Cc1ccc(Cl)cc1N`, which growth inhibition is on record?
A: 31.1%

Q: Which growth inhibition does the source give for `NC(Cc1cccc([N+](=O)[O-])c1)C(=O)O` (stereo not given) here?
A: -29.5%

Q: Which growth inhibition does the source give for `CCSc1cc2c(cc1O)CC[C@@H]1[C@@H]2CC[C@]2(C)[C@@H](O)CC[C@@H]12` here?
A: -18.1%

Q: For `Cn1c(=O)c2ccccc2c2cc([N+](=O)[O-])ccc21`, which growth inhibition is on record?
A: -5.05%

Q: With `COc1c(O)c2c(=O)cc3c4c5c(cc(=O)c6c(O)c(OC)c(CC(C)O)c(c(c1CC(C)O)c24)c65)OCO3` (stereo not given) as the molecule, how does the growth inhibition read?
A: 97.8% (active)

Q: Which growth inhibition does the source give for `Cc1nn(C(=O)c2ccccc2O)c2c1C(c1ccccc1)SC(N)=N2` (stereo not given) here?
A: 17.6%

Q: For `Cc1ccc(C(c2ccccc2)C(CC(=O)O)CC(=O)O)cc1` (stereo not given), which growth inhibition is on record?
A: 20%

Q: Which growth inhibition does the source give for `O=C(OCC1OC(OC(=O)c2ccccc2)C(F)C1OC(=O)c1ccccc1)c1ccccc1` (stereo not given) here?
A: -18.6%

Q: For `Clc1ccccc1C(N1CCCCC1)N1CCCCC1`, which growth inhibition is on record?
A: 13.2%

Q: Which growth inhibition does the source give for `Cc1cc(=O)n(Cc2ccccc2)n1-c1ccccc1` here?
A: 12.8%

Q: For `Cc1nc(C(=O)O)c(C(=O)O)[nH]1`, which growth inhibition is on record?
A: -15.1%

Q: With `CC1COC(C)(C)O1` (stereo not given) as the molecule, how does the growth inhibition read?
A: -31.6%

Q: Which growth inhibition does the source give for `COc1ccc(C2S/C(=C\c3cccc([N+](=O)[O-])c3)C(=O)N2NC(=O)Cc2ccccc2)cc1` (stereo not given) here?
A: -21.2%

Q: For `O=Cc1cc(C(=O)c2ccccn2)c2cc(Cl)cc(Cl)c2n1`, which growth inhibition is on record?
A: 5.9%

Q: Which growth inhibition does the source give for `CC(=O)NC(C=O)C(O)C(O)C(O)C(=O)O` (stereo not given) here?
A: -11.4%

Q: With `c1ccc2c(c1)cnc1c3ccccc3ccc21` as the molecule, how does the growth inhibition read?
A: -7.85%

Q: For `NC(=O)C1CCCNC1` (stereo not given), which growth inhibition is on record?
A: -6.65%

Q: With `CC(NC(=O)CNP(=O)(c1ccccc1)c1ccccc1)C(=O)NC(Cc1ccccc1)C(=O)OCc1ccccc1` (stereo not given) as the molecule, how does the growth inhibition read?
A: 4.3%

Q: For `N#CC(C(=O)C(N)=O)c1ccccc1Cl` (stereo not given), which growth inhibition is on record?
A: -26.8%

Q: For `Oc1ccccc1CNCc1nc2ccccc2[nH]1`, which growth inhibition is on record?
A: -1.7%
